Bioassay records: PubChem, National Center for Advancing Translational Sciences (NCATS)
In the library only some 21% were active in any assay of this set; here they are far more common.
TDP1 cell CPT: growth inhibition of DT40 Tdp1-/-;hTDP1 cells with camptothecin (screen for TDP1 inhibitors) | chicken DT40 Tdp1-/-;hTDP1 cells + 20 nM CPT, ATP luminescence, 48 h | Potency, µM (top dose mostly 46.2 µM), for inactives: at the highest dose activity change, negative = growth inhibition, hits mostly inhibitors | 420,000 tested, 12% active | AID 686979; further: potency means the concentration at half of the fitted maximal effect; nearly all actives have a fitted effect of over 55% in size
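Chicken DT40 Tdp1-/- cells stably complemented with human TDP1 were seeded at 400 cells/well in medium containing 20 nM camptothecin, exposed to pin-transferred compounds, and grown at 37 °C for at least 48 hr. Viability was read as ATP luminescence.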
Gal4-VP16 FLuc: Gal4-VP16 reporter inhibition counter-screen. Drosophila S2 Gal4-VP16 UAS-luciferase, luminescence, 20 h. Potency, µM (series often up to 53.6 µM), without a hit: top-dose activity, negative = inhibition, usual class: inhibitors. 310,000 tested, 3.5% active;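 further: Gal4-VP16 expression switched on by copper sulfate through the metallothionein promoter; potency means the concentration at half of the fitted maximal effect; nearly all actives have a fitted effect of over 50% in size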
TDP1 cell noCPT: qHTS for Inhibitors of human tyrosyl-DNA phosphodiesterase 1 (TDP1): qHTS in cells in absence of CPT; DT40 Tdp1-/- hTDP1 cells, no CPT, ATP luminescence, 48 h; Potency, µM (highest dose often 46.2 µM), inactives show at the top dose activity change, negative = growth inhibition, hits mostly inhibitors; 420,000 tested, 15% active; AID 686978, 2013; further: potency means the concentration at half of the fitted maximal effect; nearly all actives have a fitted effect of over 55% in size
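Camptothecin absent (DMSO only). Human TDP1-complemented DT40 knockout cells, 400 cells/well, 37 °C for minimum 48 hr; ATP measured via CellTiter-Glo, 30 min dark incubation, luminescence.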
IL1B secr inh: inflammasome signaling inhibition, IL-1 beta readout; THP-1 LPS/ATP IL-1B secretion, AlphaLISA, 16 h; stronger effect = lower value; activity change, % at 57.5 µM; 360,000 tested, 4.7% active; in the data active means activity change below about -50%; inconclusive means mostly about -30% to -49%
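THP-1 cells pretreated 1 hr with compounds (up to 57.5 uM final), then stimulated with LPS (250 ng/mL final) plus ATP (1.25 mM final); secreted IL-1B measured by AlphaLISA after 16 hr, decreased signal indicating inhibition.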
ELG1 repair inh: blocks ELG1-dependent DNA repair in HEK293T cells. AID 504467. 330,000 tested, 2.3% active. HEK293T ELG1-luciferase reporter, luminescence, 16 h; DNA damage induced by 5-fluorouridine. Potency, µM (top dose mostly 46.1 µM), for inactives: at the highest dose activity change, negative = inhibition, actives largely listed as inhibitors; further: potency means the concentration at half of the fitted maximal effect; nearly all actives have a fitted effect of over 55% in size
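Step one: seed 2,000 cells per well. Step two: pin-transfer compound or DMSO alongside 5-fluorouridine. Step three: incubate 16 hr, 37 °C, 5% CO2. Step four: add ONE-Glo, wait 30 min, read luminescence.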
RORg inh: blocks mouse ROR gamma transcriptional activity; P51450; Drosophila S2 Gal4-RORgamma UAS-luciferase reporter, 20 h; Potency, µM (series often up to 53.6 µM), for the others: at the highest dose activity change, negative = inhibition, hits mostly inhibitors; 310,000 tested, 5.4% active; AID 2551; further: potency means the concentration at half of the fitted maximal effect; nearly all actives have a fitted effect of over 60% in size
Target sequence (P51450 whole entry, looked up, the tested form may be a part): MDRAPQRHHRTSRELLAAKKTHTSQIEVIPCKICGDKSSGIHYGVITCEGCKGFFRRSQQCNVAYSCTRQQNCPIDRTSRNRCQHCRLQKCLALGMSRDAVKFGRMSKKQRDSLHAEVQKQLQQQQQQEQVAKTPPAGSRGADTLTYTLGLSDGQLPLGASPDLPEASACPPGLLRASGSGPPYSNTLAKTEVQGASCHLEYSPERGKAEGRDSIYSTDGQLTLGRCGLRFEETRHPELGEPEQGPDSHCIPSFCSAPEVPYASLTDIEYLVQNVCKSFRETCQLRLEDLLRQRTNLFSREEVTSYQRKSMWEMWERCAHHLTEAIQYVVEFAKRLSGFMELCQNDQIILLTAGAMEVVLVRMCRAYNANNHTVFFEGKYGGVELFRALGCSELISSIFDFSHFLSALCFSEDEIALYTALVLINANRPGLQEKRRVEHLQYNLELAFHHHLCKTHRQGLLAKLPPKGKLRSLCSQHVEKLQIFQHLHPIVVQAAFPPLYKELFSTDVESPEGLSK
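In this cell-based reporter format, copper sulfate (700 uM final) drives Gal4–ROR gamma fusion expression from a metallothionein promoter in Drosophila Schneider cells; compounds preincubated 1 hr, reporter read after 20 hr at ambient temperature.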
Numbers without * were called inactive; i = inactive; u = inconclusive; x = no result given; [ ] = dose if it differs, or a comment. Unless noted, the call rests on the fitted dose curve; in most records, active means well fitted curve in the direction sought with a large enough effect; inconclusive means small, poorly fitted or top-dose-only effect, or another doubt; inactive means no such curve, though single readings can be large; an effect the other way counts as inactive or inconclusive. On the % scale 0 is the no-effect control and ±100 the full control effect.

SMILES	TDP1 cell CPT	Gal4-VP16 FLuc	TDP1 cell noCPT	IL1B secr inh	ELG1 repair inh	RORg inh
CCC(C)(C)n1nnnc1C(c1ccc(C)cc1)N1CCC(C)CC1 (centres undefined)	13µM*	u	u	-5	6%	-33%
COCCCNC(=O)c1oc2c(c1C)-c1nn(Cc3ccccc3Cl)cc1CC2	u	x	18µM*	x	x	x
COc1ccc(F)cc1-c1cc(C(=O)NCc2ccccc2)[nH]n1	-22%	x	u	-67*	x	x
COC(=O)CSc1nc2cc(C)ccc2cc1C#N	18µM*	-5%	16µM*	0	u	-14%
COc1ccc(-c2nn(-c3ccccc3)cc2C(=O)Nc2ccc(C(=O)O)cc2)cc1	2%	16%	u	-26	-9%	u
COc1ccc(C(=O)NC(C(=O)N2CCN(C/C=C/c3ccccc3)CC2)C(C)C)cc1 (centres undefined)	18µM*	x	u	-25	x	x
O=P(O)(O)C(O)(Cc1cccnc1)P(=O)(O)O	2%	-1%	-3%	x	x	-9%[10 µM]
CC(C)CC(=O)N1C/C=C\C[C@@H](c2ccc(Cl)cc2)N(Cc2ccc(Cl)cc2)C(=O)[C@@H]1Cc1ccccc1	10µM*	x	13µM*	x	x	x
C=CC(=O)N1C/C=C\C(c2ccc(OC)cc2)N(Cc2ccc(F)cc2)C(=O)C1 (centres undefined)	u	8%	-21%	-61*	17%	-25%
CC(=O)Nc1ccc(S(=O)(=O)N2CCN(C)CC2)cc1	u	-1%	14%	0	4%	-30%
C=CCn1c(=NC(=O)c2sc3ccccc3c2Cl)sc2cc(S(N)(=O)=O)ccc21	u	u	u	-4	9%	u
O=C(NC1CCC(O)CC1)C1CCN(S(=O)(=O)c2c(Cl)cccc2Cl)CC1 (centres undefined)	-5%	x	3%	28	14%	x
COC(=O)c1c(NC(=O)C2CC2)sc2c1CCCC2	-12%	-11%	-25%	8	2%	u
O=C1CC(=O)Nc2cc(S(=O)(=O)Nc3cccc(Br)c3)ccc2N1	-20%	x	-6%	x	x	x
Cc1ccccc1OCC(O)CN (centres undefined)	-9%	-1%	-19%	-7	-1%	4%
NC1=NN=C(N2N=C(c3ccc(Br)cc3)CC2(O)C(F)(F)F)n2ncnc2C1 (centres undefined)	10%	18µM*	-22%	-5	-8%	u
C[C@H](NC(=O)c1nc[nH]c1C(=O)N[C@@H](CCCCNC(=O)OC(C)(C)C)C(=O)OC(C)(C)C)C(=O)OCc1ccccc1	u	u	u	1	-5%	-20%
CC(C)C[C@H]1CNC(=S)N1C[C@H]1CCCN1C[C@H](Cc1ccc(O)cc1)N1C[C@H](CC(C)C)N(CCc2ccccc2)C1=S	u	x	21µM*	-63*	x	x
O=C1C2C(C(=O)N1/N=C/c1ccc(N3CCCCC3)o1)C1C=CC2C12CC2 (centres undefined)	18µM*	3.2µM*	15µM*	-26	-1%	-15%
COc1ccccc1CCC(=O)Nc1ncc(C)s1	10µM*	5%	u	0	u	-9%
COC(=O)C1=C(C)N(c2ccc(OC)cc2)C(C)=C(C(=O)OC)C1c1ccccc1	u	5%	21µM*	0	-8%	0%
COc1cc(/C=C2/N=C(C3CCCCC3)OC2=O)cc(OC)c1OC	-21%	-1%	-19%	-25	8%	10%
